Source: PubChem BioAssay AID652062 (Broad Institute, 2013)
Hit rate of the full screen: of about 1,400 compounds, about 1,100 (79%) were called active.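 The calls were made as follows: active = fitted half-maximal concentration of a falling signal no higher than twice the top valid dose in every test run; inconclusive = runs disagree, or flat partial inhibition, or poor fit; inactive = every run inactive: flat, wrong direction, or potency beyond limit.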 The set was probably picked from earlier hits. Only a sample is shown. Potency and affinity values are given separately.

experiment: inhibitors of clade B AD8 Env fusion, dose response, cell-based, cherry-pick (AID 652062); details: HeLa-AD8 Env / CEM-CCR5 cell fusion, luciferase; at 35 µM (top of the series) unless noted

SMILES | activity change, negative = inhibition
C[C@@H]1CN([C@H](C)CO)C(=O)c2cccc(NS(=O)(=O)c3ccc(Cl)cc3)c2O[C@H]1CN(C)CC1CCCCC1 | 87% [at 8 µM]
C[C@H]1CN([C@@H](C)CO)C(=O)c2cccc(NC(=O)C3CCCCC3)c2O[C@H]1CN(C)S(C)(=O)=O | 43.4%
CNC[C@@H]1Oc2c(N)cccc2C(=O)N([C@@H](C)CO)C[C@@H]1C | -6.55%
C[C@@H]1CN([C@H](C)CO)C(=O)c2cccc(NC(=O)c3cnccn3)c2O[C@H]1CN(C)Cc1ccccc1 | 8.76%
C[C@H](CO)N1C[C@H](C)[C@H](CN(C)C(=O)Nc2ccccc2)Oc2c(NS(=O)(=O)c3ccc(F)cc3)cccc2C1=O | 63.4% [at 8 µM]
COc1ccccc1N/C(N)=N/c1nc(CSc2ccc(C)cc2)cc(=O)[nH]1 | -51.5%
CCOC(=O)c1ccc(NC2c3ncccc3C(=O)N2Cc2ccc(F)cc2)cc1 (configuration not stated) | -27%
CCOC(=O)C1=C(C)N=C2c3ccccc3C(=O)C2C1c1ccc(Cl)cc1 (configuration not stated) | -84.7%
CC(CCc1ccco1)NC(=O)CCc1nnc2ccc(NCc3ccccc3Cl)nn12 (configuration not stated) | 87.2%
COc1cccc(S(=O)(=O)N[C@@H]2CC[C@H](CCN)O[C@H]2CO)c1 | 3.96%
COc1cccc(S(=O)(=O)N[C@H]2CC[C@@H](CCN)O[C@@H]2CO)c1 | 11.2%
O=C(Nc1cc2c3c(c1)CC(=O)N3CCC2)c1ccc(Cl)cc1 | 197% [at 16 µM]
CCCNC(=O)C[C@@H]1C[C@H]2c3cc(NC(=O)c4cccnc4)ccc3O[C@H]2[C@H](CO)O1 | 6.61%
COc1ccccc1CNC(=O)C[C@H]1C[C@@H]2c3cc(NC(=O)c4cccnc4)ccc3O[C@@H]2[C@@H](CO)O1 | 64.7%
CCN(CC)C(=O)c1ncn2c1C(=O)NC[C@@H]2C | -31.4%
CC1CCN(C(=O)c2ncn3c2C(=O)NC[C@@H]3C)CC1 | 15.1%
Cc1ccc(-c2ccc3c(c2)O[C@@H](CN(C)C(=O)C2CCCCC2)[C@H](C)CN([C@H](C)CO)S3(=O)=O)cc1 | 53.1% [at 16 µM]
CCCC#Cc1ccc2c(c1)O[C@@H](CN(C)C(=O)C1CCCCC1)[C@H](C)CN([C@H](C)CO)S2(=O)=O | 90.1% [at 16 µM]
CC(C)C#Cc1ccc2c(c1)O[C@@H](CN(C)C(=O)C1CCCCC1)[C@H](C)CN([C@H](C)CO)S2(=O)=O | 41.8% [at 16 µM]
CCC(=O)N(C)C[C@H]1Oc2cc(/C=C/c3ccccc3)ccc2S(=O)(=O)N([C@@H](C)CO)C[C@H]1C | -29.3%
C[C@@H]1CN([C@H](C)CO)S(=O)(=O)c2ccc(C#Cc3cccc(F)c3)cc2O[C@@H]1CN(C)C(=O)CN1CCOCC1 | 80.2%
C[C@@H]1CN([C@@H](C)CO)S(=O)(=O)c2ccc(-c3ccc(F)cc3)cc2O[C@H]1CN(C)C(=O)C1CCCCC1 | -27.8%
Cc1ccc(C(=O)NCc2ccccn2)cc1S(=O)(=O)N1CCCCC1 | 24.4%

SMILES | activity change, negative = inhibition
Cc1ccc(S(=O)(=O)N(C)C[C@H]2Oc3ccc(NC(=O)Nc4cccc5ccccc45)cc3C(=O)N([C@H](C)CO)C[C@@H]2C)cc1 | 64%
CO[C@H]1CN(C)C(=O)c2cc(NS(=O)(=O)c3ccc(Cl)cc3)ccc2OC[C@@H](C)N(C)C[C@@H]1C | 45%
CO[C@@H]1CN(C)C(=O)c2ccc(NS(C)(=O)=O)cc2OC[C@@H](C)N(C(=O)C2CCCCC2)C[C@H]1C | 26.2%
CO[C@H]1CN(C)C(=O)c2ccc(NC(=O)C3CC3)cc2OC[C@@H](C)N(C(C)=O)C[C@@H]1C | 20%
CCCC(=O)Nc1ccc2c(c1)OC[C@@H](C)N(C(=O)CN(C)C)C[C@H](C)[C@@H](OC)CN(C)C2=O | -23.4%
CCS(=O)(=O)Nc1ccc2c(c1)C(=O)N(C)C[C@H](OC)[C@@H](C)CN(C(=O)C1CCC1)[C@H](C)CO2 | 25.1%
CCC(=O)Nc1ccc2c(c1)C(=O)N(C)C[C@@H](OC)[C@H](C)CN(C(=O)CC)[C@@H](C)CO2 | 44.7%
CCCC(=O)Nc1ccc2c(c1)OC[C@H](C)N(Cc1ccncc1)C[C@H](C)[C@H](OC)CN(C)C2=O | -9.34%
COc1ccccc1C(=O)Nc1ccc2c(c1)OC[C@H](C)N(C(C)=O)C[C@H](C)[C@H](OC)CN(C)C2=O | -17.7%
CO[C@H]1CN(C)C(=O)c2cc(NC(C)=O)ccc2OC[C@@H](C)N(Cc2nccs2)C[C@H]1C | 20%
CO[C@@H]1CN(C)C(=O)c2ccc(NC(C)=O)cc2OC[C@@H](C)N(Cc2cncnc2)C[C@@H]1C | 15.1%
CCCC(=O)Nc1ccc2c(c1)C(=O)N(C)C[C@@H](OC)[C@@H](C)CN(Cc1nccs1)[C@@H](C)CO2 | 33.3%
COc1ccccc1S(=O)(=O)Nc1ccc2c(c1)C(=O)N(C)C[C@@H](OC)[C@@H](C)CN[C@@H](C)CO2 | -2.95%
CO[C@@H]1CN(C)C(=O)c2cc(NS(=O)(=O)c3ccc(C)cc3)ccc2OC[C@H](C)N(C(=O)NC(C)C)C[C@@H]1C | -8.46%
CCOC(=O)CN1CCCc2nc(C)c(C)cc21 | -11.4%
Cc1ccc(Cn2nnnc2CN2CCC(c3nc4ccc(Cl)cc4[nH]3)CC2)cc1 | 44.3%
CC(=O)c1ccc([C@H]2C[C@@]34CN(C(=O)OC(C)(C)C)S(=O)(=O)[C@H]3C[C@H]2O4)cc1 | -3.29%
COc1ccc(C)cc1NC(=O)CCNS(=O)(=O)c1ccc2c(c1)CC(C)N2C(C)=O (configuration not stated) | -17.8%
CNC[C@@H]1Oc2ccc(NS(C)(=O)=O)cc2CC(=O)N([C@H](C)CO)C[C@H]1C | 18.9%
O=C(Nc1ccc(Cl)cn1)C1CCCN1S(=O)(=O)c1cccc2ccccc12 (configuration not stated) | -67.5%
CCCN1[C@H](C(=O)N[C@@H](C)c2ccccc2)[C@@H](CO)[C@@H]2Cn3c(ccc(-c4cccc(F)c4)c3=O)[C@@H]21 | 99.2%
Cc1nc2ccccc2c2oc(C(=O)NCc3ccc4c(c3)OCO4)cc12 | -50%
CCc1ccc(-c2nc(CN3CCC(C(=O)NCCc4ccc(OC)c(OC)c4)CC3)c(C)o2)cc1 | -25.1%

SMILES | activity change, negative = inhibition
COc1ccc(S(=O)(=O)N[C@H]2C=C[C@H](CC(=O)N3CCN(c4ccccc4)CC3)O[C@@H]2CO)cc1 | -26.4%
O=C(Cc1ccccc1)N[C@@H]1C=C[C@H](CC(=O)N2CCCCC2)O[C@@H]1CO | -10.8%
Cc1ccc(S(=O)(=O)N[C@@H]2CC[C@H](CCNC(=O)c3ccccc3F)O[C@H]2CO)cc1 | 23.6%
CC(C)CN(C(=O)c1ccc(S(=O)(=O)N2CCCCC2)cc1)C1CCS(=O)(=O)C1 (configuration not stated) | -25.2%
COCc1[nH]nc2c1C(c1ccc(F)cc1)N(Cc1ccccc1)C2=O (configuration not stated) | 11.7%
O=C(Nc1ccc(F)cc1)Nc1ccc2c(c1)[C@H]1C[C@@H](CC(=O)N3CCCCC3)O[C@H](CO)[C@H]1O2 | 57.6%
CS(=O)(=O)N(Cc1ccc(Cl)cc1)c1ccc(C(=O)NCCC2=CCCCC2)cc1 | -7.87%
CC(=O)OC1c2ccccc2C(=O)N1c1ccccc1C (configuration not stated) | -15.7%
Cc1ccc(C2CC(=O)c3cnc(N4CCc5ccccc5C4)nc3C2)cc1 (configuration not stated) | 0.787%
CCNC(=O)C[C@H]1CC[C@@H]2[C@@H](COc3ccc(NC(=O)Cc4cccs4)cc3C(=O)N2C)O1 | 66.7%
CCNC(=O)Nc1ccc2c(c1)C(=O)N(C)[C@@H]1CC[C@@H](CC(=O)NCC3CCCCC3)O[C@@H]1CO2 | -14.5%
COCC(=O)Nc1ccc2c(c1)C(=O)N(C)[C@H]1CC[C@H](CC(=O)NC3CCCC3)O[C@H]1CO2 | 17%
Cc1nn(C)cc1NC(=O)C[C@H]1CC[C@@H]2[C@@H](COc3ccc(NC(=O)C4CCC4)cc3C(=O)N2C)O1 | -24.8%
CN1C(=O)c2cc(NC(=O)NC3CCCC3)ccc2OC[C@@H]2O[C@H](CC(=O)NC3CCC3)CC[C@@H]21 | -5.79%
COc1ccc(NC(=O)C(=O)NCC2CCCN2S(=O)(=O)c2cccs2)cc1 (configuration not stated) | 23.4%
COc1ccc(OC)c(NC(=O)COc2ccc3c(c2)CCC3)c1 | 43.3%
COc1ccccc1CCNCc1ccc(OC)c(OCc2ccccc2)c1 | 45.9% [at 16 µM]
O=C(NCCCc1nc2ccccc2[nH]1)c1ccco1 | -25.6%
C[C@H](O)[C@@H]1C(=O)N2CCc3c([nH]c4cccc(-c5ccccc5)c34)[C@@H]2C[C@@H]1N(C)C(=O)OCc1ccccc1 | -17.1%
C=C(C)CN(CC)c1nc(N)c2c(N)nc3c(c2c1C#N)CC(=O)N3C12CC3CC(CC(C3)C1)C2 | 27.3%
COC(=O)[C@@]1(Cc2ccc(F)cc2)[C@H]2c3cc(C(=O)N(C)C)n(CCO)c3C[C@H]2CN1C(=O)c1ccccc1 | 39.7%
